Screening data from PubChem.
Hits are enriched below; roughly 1.2% of the tested compounds scored in any of these assays.
GALR2 blocker: GALR2 (human) receptor antagonism; GALR2-expressing cells, antagonist mode; inhibition, % at 4 µM; hit rate 0.39% among 140,000; AID 828;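 note: cells stimulated with galanin 1-16 at roughly its EC80; 0% = agonist challenge control and 100% = basal control without agonist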
Target sequence (O43603 whole entry, looked up): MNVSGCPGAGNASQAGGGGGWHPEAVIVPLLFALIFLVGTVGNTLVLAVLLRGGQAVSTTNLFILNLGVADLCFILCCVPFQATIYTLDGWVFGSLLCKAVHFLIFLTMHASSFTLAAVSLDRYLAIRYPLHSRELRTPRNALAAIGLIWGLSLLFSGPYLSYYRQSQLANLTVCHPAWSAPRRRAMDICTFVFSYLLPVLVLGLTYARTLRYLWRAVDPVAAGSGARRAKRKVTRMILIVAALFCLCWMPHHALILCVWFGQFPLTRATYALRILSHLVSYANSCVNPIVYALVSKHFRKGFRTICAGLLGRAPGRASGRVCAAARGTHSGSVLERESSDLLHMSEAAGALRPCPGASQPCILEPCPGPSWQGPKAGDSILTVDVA
S1P2 agonist: activates the human S1P2 receptor; S1P2-expressing cell line, agonist reporter read-out; activation, % at 4.5 µM; hit rate 0.46% among 97,000; AID 729; in the data active = activation above about 16%;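 note: 0% = vehicle low control and 100% = maximal reference agonist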
Target sequence (O95136 whole entry, looked up): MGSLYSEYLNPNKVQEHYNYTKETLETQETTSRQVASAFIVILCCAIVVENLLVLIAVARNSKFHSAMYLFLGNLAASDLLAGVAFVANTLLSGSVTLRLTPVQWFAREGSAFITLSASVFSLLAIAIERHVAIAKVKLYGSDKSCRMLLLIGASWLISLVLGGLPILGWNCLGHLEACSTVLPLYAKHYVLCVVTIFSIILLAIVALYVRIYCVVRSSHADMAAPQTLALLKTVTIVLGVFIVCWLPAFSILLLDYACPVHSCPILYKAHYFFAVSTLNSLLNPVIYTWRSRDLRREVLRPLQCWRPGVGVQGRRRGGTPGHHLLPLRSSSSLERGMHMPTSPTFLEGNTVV
GALR2 ag: activates the human galanin receptor 2; GALR2-expressing cells, agonist activation read-out; activation, % (concentration not given with the values); hit rate 0.48% among 140,000; in the data active = activation above about 5%, passing the limit was not always enough;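 note: 0% = vehicle buffer wells and 100% = reference agonist at full effect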
S1P2 blocker: S1P2 (human) receptor antagonism; cell-based S1P2 antagonist assay, inhibition at 5 uM; inhibition, % at 5 µM; AID 736; hit rate 0.21% among 97,000; in the data active = inhibition above about 45%;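 note: CRE beta-lactamase reporter cells expressing human S1P2 stimulated with S1P; 0% = agonist at EC80 alone and 100% = agonist plus reference antagonist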
GALR2 ag confirm: GALR2 (human) agonism confirmed; shares compounds with GALR2 ag; GALR2-expressing cells, agonist activation; activation, % at 5.6 µM; hit rate 10% among 460; AID 864; in the data active = activation above about 8.4%;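 note: 0% = buffer-only vehicle wells and 100% = full reference agonist response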
BLA activ ctr: activates beta-lactamase reporter in GALR2 agonist counterscreen; AID 865; CHO NFAT-bla reporter, beta-lactamase FRET activation; shares compounds with GALR2 ag; hit rate 10% among 460; activation, % at 5.6 µM;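 active = activation above the screen-wide mean activation plus 3 SD, cut at about 8% in these data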;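 note: 0% = DMSO with PBS wells and 100% = thapsigargin positive control wells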
GALR2 blk conf: GALR2 (human) antagonism confirmed. shares compounds with GALR2 blocker. hit rate 60% among 480. inhibition, % at 4 µM. GALR2-expressing cells, antagonist mode, inhibition;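 note: cells stimulated with galanin at about its EC80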
BLA inh counter: counter-screen for GALR2 antagonists: beta-lactamase reporter inhibitors | CHO NFAT-BLA reporter, beta-lactamase FRET, thapsigargin-stimulated | hit rate 36% among 480 | shares compounds with GALR2 blocker | inhibition, % at 4.2 µM;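 active = inhibition above the mean inhibition across tested compounds plus 3 SD, cut at about 27% in these data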;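 note: 0% = 500 nM thapsigargin stimulated wells and 100% = unstimulated BSA only wells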
* = called active by the depositor; x = not tested or not shown. Cut-off read from the data, not from the text of the source, unless noted: active = inhibition above about 27%; inactive = the rest.

SMILES	GALR2 blocker	S1P2 agonist	GALR2 ag	S1P2 blocker	GALR2 ag confirm	BLA activ ctr	GALR2 blk conf	BLA inh counter
O=C(OCn1ncc(Cl)c(Cl)c1=O)c1cccc(C(F)(F)F)c1	46.4*	0.8	-1.3	29.8	x	x	65.7*	42.7*
CC1=C/C(=N\OS(=O)(=O)c2ccccc2)C(C(C)C)=CC1=O	47.1*	x	9.6*	x	11.3*	3.1	52.5*	29.2*
Nn1cnnc1N/N=C/c1cc(Br)cc(Br)c1O	31.2*	-0.6	-3.8	-9.9	x	x	7.8	0.5
Cc1ccc(-c2csc(NC(=O)C3=NN(c4ccccc4)C(=O)CC3)n2)cc1	28.3*	x	-0.6	x	x	x	20.0	4.9
Brc1ccc(-c2ccc(/C=N/Nc3nc4ccccc4[nH]3)o2)cc1	28.9*	x	22.8*	x	9.5*	17.5*	19.1	13.0
Cc1cc(NC(NC(=O)c2ccco2)(C(F)(F)F)C(F)(F)F)no1	3.5	-5.8	8.5	-13.9	-0.4	-0.7	x	x
COc1cccc(-n2nnnc2S(C)(=O)=O)c1	33.0*	-7.3	-3.3	16.6	x	x	54.9*	58.1*
O=C1c2cccc3c([N+](=O)[O-])ccc(c23)C(=O)N1c1ccccn1	34.3*	-8.0	2.1	67.3*	x	x	49.0*	43.7*
NC(=O)c1ncn([C@@H]2O[C@H](CO)[C@@H](O)[C@H]2O)c1O	12.0	x	-0.2	x	x	x	x	x
CC(c1nnc(SCC(=O)N2CC(=O)Nc3ccccc32)n1Cc1ccccc1)N(C)C (configuration not stated)	1.8	-2.4	-1.8	2.2	x	x	x	x
N#Cc1cc2c(nc1SCc1nc3ccccc3[nH]1)CCC2	27.6*	0.2	-0.5	14.5	x	x	30.3*	15.7
O=c1c(Cl)c(N/N=C/c2ccc(Cl)cc2)cnn1-c1ccccc1	-5.4	x	2.1	x	x	x	x	x
COCCOC(=O)c1c(C)n(C)c2ccc(OC(=O)c3ccco3)cc12	-8.9	-6.7	85.8*	-10.0	-0.3	0.6	x	x
COc1ccc2cc(-c3cc(C(=O)OCC(=O)NC4CCS(=O)(=O)C4)c4ccccc4n3)ccc2c1 (configuration not stated)	13.6	x	11.0*	x	14.0*	25.1*	x	x
c1cnc2c(c1)ccc1cccnc12	36.2*	x	-2.3	x	x	x	48.4*	-1.6
CCCCOc1ccc(Br)cc1CSC(=N)N	36.3*	x	-0.2	x	x	x	36.7*	65.6*
CNc1nc2cc([N+](=O)[O-])c([N+](=O)[O-])cc2nc1NC	54.1*	x	-2.4	x	x	x	64.8*	9.6
Cc1ccccc1S(=O)(=O)Nc1nc2ccccc2nc1N1CCOCC1	11.5	-4.9	-1.9	18.1	x	x	x	x
O=C(NNS(=O)(=O)c1ccc(Cl)cc1)c1ccc(S(=O)(=O)N2CCCCC2)cc1	5.1	x	0.2	x	x	x	x	x
CC(=O)c1cccc(NC(=O)c2ccc(Br)o2)c1	13.2	x	-1.2	x	x	x	x	x
COC(=O)c1cn(NC(=O)c2cccc(F)c2)c(=O)c2ccccc12	2.0	-3.0	18.4*	1.8	-1.4	-0.9	x	x
CC(CCc1ccco1)NC(=O)CSc1cc(=O)n(C)c2ccccc12 (configuration not stated)	-3.6	-3.7	-0.2	2.5	x	x	x	x
O=c1cc(N2CCCCC2)c(-c2ccccc2)nn1Cc1cccc(Cl)c1	-1.8	-6.2	-1.8	-6.0	x	x	x	x
COc1cccc(CN2C(=O)Nc3ccccc3C(=O)N2C(C)(C)C)c1	-5.2	2.9	0.0	-6.0	x	x	x	x
CCOc1ccc(C(=O)NC(=S)NC2CCCC2)cc1[N+](=O)[O-]	2.7	x	0.5	x	x	x	x	x
SMILES	GALR2 blocker	S1P2 agonist	GALR2 ag	S1P2 blocker	GALR2 ag confirm	BLA activ ctr	GALR2 blk conf	BLA inh counter
CC(=O)c1c(C)nc(-c2ccc(Cl)cc2)nc1N=CN(C)C	31.4*	-4.3	-3.0	-5.2	x	x	20.0	11.5
O=C(Nc1ccc2c(c1)OCO2)C1CCCN1C(=O)OCc1ccccc1 (configuration not stated)	16.0	x	-2.9	x	x	x	x	x
COc1cc(CSc2nnnn2-c2ccc(C)cc2)cc(OC)c1OC	42.9*	x	-1.4	x	x	x	41.2*	14.4
O=C(OCn1ncc(Br)c(Br)c1=O)c1ccccc1Cl	79.1*	-5.4	-3.2	51.3*	x	x	94.5*	97.3*
CC[C@@H](NS(=O)(=O)c1ccc(C)cc1)C(=O)Oc1ccc2c3c(c(=O)oc2c1)CCC3	-27.2	x	0.6	x	x	x	x	x
O=C1c2cccc3c([N+](=O)[O-])ccc(c23)C(=O)N1c1nccs1	49.5*	-10.1	1.5	50.8*	x	x	55.3*	34.6*
COc1ccc(S(=O)(=O)N(CCc2ccccc2)CC(=O)O)cc1	2.2	-0.1	-2.0	9.4	x	x	x	x
CC(=O)c1c(C)[nH]c(C(=O)OCC(=O)Nc2ccc(C)cc2[N+](=O)[O-])c1C	39.9*	x	-0.6	x	x	x	49.0*	10.5
O=C1CCN2C=Nc3cccc4ccc1c2c34	29.3*	-4.9	-0.5	2.9	x	x	19.6	21.1
CC1CN(CC(=O)c2c(N)n(Cc3ccccc3)c(=O)n(C)c2=O)CC(C)O1 (configuration not stated)	-3.4	-6.7	44.1*	0.6	-0.4	-2.1	x	x
CC1=NNC(=O)/C1=C\c1cn(-c2ccccc2)nc1-c1cccs1	31.2*	x	-0.9	x	x	x	-1.7	22.1
CCn1c(SCC(=O)Nc2ccccc2)nc2c1c(=O)n(C)c(=O)n2C	10.4	-2.8	-0.4	-21.4	x	x	x	x
CCNCCNc1ccc(Cl)cc1[N+](=O)[O-]	4.8	-6.8	-0.6	-16.5	x	x	x	x
Cc1ccccc1NC1=CC(=O)CC(C)(C)C1	7.5	-4.1	-2.5	-5.3	x	x	x	x
COc1ccc(C(=O)Cn2c(C(=O)/C=C/c3ccccc3)nc3ccccc32)cc1	9.4	-4.7	-0.6	14.1	x	x	x	x
O=C(NCC(c1cccs1)N1CCOCC1)c1cc([N+](=O)[O-])cc([N+](=O)[O-])c1 (configuration not stated)	-2.8	x	-1.7	x	x	x	x	x
CCN(CC)c1ccc2c(c1)oc(=O)c1c(Cl)cc(=O)oc12	-2.4	14.0	20.1*	19.2	6.3	11.5*	x	x
Cn1c(SCC2CCCCC2)nnc1-c1ccncc1	-3.7	x	-1.6	x	x	x	x	x
CCCCC(CC)Cn1c2nc3ccccc3nc2c2c(=N)oc(C)nc21 (configuration not stated)	2.7	-0.5	-1.0	-211.3	x	x	x	x
COC(=O)c1ccc2c(c1)C(C)(C)C(/C=C/c1ccccc1O)=[N+]2C	16.6	5.1	12.8*	32.5	-2.1	-7.0	x	x
CCOC(=O)C1=C(O)/C(=C/c2ccc(OCC(=O)O)c(OC)c2)SC1=Nc1ccc(OCC)cc1	9.2	x	-0.2	x	x	x	x	x
COc1ccc(-c2nc3ccccc3c(=O)n2CCOc2cccc(C)c2C)cc1	-8.1	x	-0.1	x	x	x	x	x
CCc1cc(=O)oc2c(CN3CCN(C)CC3)c(O)c(Cl)cc12	-22.1	10.9	11.8*	-38.9	0.5	3.2	x	x
CCOc1ccc2c(c1)C(C)=CC(C)(C)N2C(=O)Nc1ccccc1	28.7*	0.7	-1.4	5.0	x	x	7.8	4.8
COc1ccc(COc2cc(-c3cccc(OC)c3)nc3ccc(NC(=O)c4ccc(N(C)C)cc4)cc23)cc1	27.1*	x	-2.8	x	x	x	16.4	9.8
CC(C)OCCCNC(=O)c1c(N)n(/N=C/c2cccs2)c2nc3ccccc3nc12	-18.1	18.0*	3.0	-27.5	x	x	x	x
